Measured values from the supplement of paper PMC8975748.
Counter-ions that a name gives are not always drawn. ± gives the standard deviation of the averaged measurements.

Experiments:
[1] = tested on: Saccharomyces cerevisiae BY4741 SeMeCo community; experiment: mean cell size (pixel area) (pixels); higher = larger cells; settings: 10 µM; 24 h; SM minimal medium
In short: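 A fluorescent Saccharomyces cerevisiae BY4741 community carrying four plasmids was used, with each plasmid complementing one auxotrophy and bearing a fluorescent marker. An overnight preculture at OD600 = 1.0 was diluted to OD600 = 0.3, and 70 µl went into 384-well plates acoustically predosed with drug (final 10 µM) in SM medium for 24 h. After paraformaldehyde fixation, cells were imaged by automated confocal microscopy and analysed in Harmony, giving the mean cell pixel area per well. Each value is the average of 3 replicates. Same SeMeCo high-content imaging drug screen: Selleck FDA-approved drugs at 10 µM, 24 h in SM medium, 384-well plates, 3 replicates.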

[2] = tested on: Saccharomyces cerevisiae BY4741 SeMeCo community; experiment: z-score of prototroph abundance vs DMSO median; higher = larger share of this subpopulation than in DMSO controls; settings: 10 µM; 24 h; SM minimal medium; subpopulation (auxotrophy): Prototroph
In short: (§1)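 Automated confocal microscopy of paraformaldehyde-fixed cells was used to follow a Saccharomyces cerevisiae BY4741 community carrying four plasmids, each restoring one auxotrophy and encoding a distinct fluorescent protein. The community was pre-grown overnight to OD600 1.0, diluted to 0.3, and added at 70 µl to 384-well plates acoustically predosed with library drugs (10 µM final) for 24 h of growth in minimal SM medium. Single-auxotroph fluorescent strains set thresholds and autofluorescence correction, and each subpopulation's abundance was scored as a z-score against the vehicle-well median.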

[3] = tested on: Saccharomyces cerevisiae BY4741 SeMeCo community; experiment: z-score of subpopulation abundance vs DMSO median, subpopulation auxotrophic for M; higher = larger share of this subpopulation than in DMSO controls; settings: 10 µM; 24 h; SM minimal medium; subpopulation (auxotrophy): M
In short: as §1

[4] = tested on: Saccharomyces cerevisiae BY4741 SeMeCo community; experiment: z-score of subpopulation abundance vs DMSO median, subpopulation auxotrophic for L; higher = larger share of this subpopulation than in DMSO controls; settings: 10 µM; 24 h; SM minimal medium; subpopulation (auxotrophy): L
In short: as §1

[5] = tested on: Saccharomyces cerevisiae BY4741 SeMeCo community; experiment: z-score of subpopulation abundance vs DMSO median, subpopulation auxotrophic for U; higher = larger share of this subpopulation than in DMSO controls; settings: 10 µM; 24 h; SM minimal medium; subpopulation (auxotrophy): U
In short: as §1

[6] = tested on: Saccharomyces cerevisiae BY4741 SeMeCo community; experiment: z-score of subpopulation abundance vs DMSO median, subpopulation auxotrophic for LU; higher = larger share of this subpopulation than in DMSO controls; settings: 10 µM; 24 h; SM minimal medium; subpopulation (auxotrophy): LU
In short: as §1

[7] = tested on: Saccharomyces cerevisiae BY4741 SeMeCo community; experiment: z-score of subpopulation abundance vs DMSO median, subpopulation auxotrophic for HM; higher = larger share of this subpopulation than in DMSO controls; settings: 10 µM; 24 h; SM minimal medium; subpopulation (auxotrophy): HM
In short: as §1

[8] = tested on: Saccharomyces cerevisiae BY4741 SeMeCo community; experiment: z-score of subpopulation abundance vs DMSO median, subpopulation auxotrophic for HU; higher = larger share of this subpopulation than in DMSO controls; settings: 10 µM; 24 h; SM minimal medium; subpopulation (auxotrophy): HU
In short: as §1

[9] = tested on: Saccharomyces cerevisiae BY4741 SeMeCo community; experiment: z-score of subpopulation abundance vs DMSO median, subpopulation auxotrophic for UM; higher = larger share of this subpopulation than in DMSO controls; settings: 10 µM; 24 h; SM minimal medium; subpopulation (auxotrophy): UM
In short: as §1

[10] = tested on: Saccharomyces cerevisiae BY4741 SeMeCo community; experiment: z-score of subpopulation abundance vs DMSO median, subpopulation auxotrophic for HL; higher = larger share of this subpopulation than in DMSO controls; settings: 10 µM; 24 h; SM minimal medium; subpopulation (auxotrophy): HL
In short: as §1

[11] = tested on: Saccharomyces cerevisiae BY4741 SeMeCo community; experiment: z-score of subpopulation abundance vs DMSO median, subpopulation auxotrophic for HLU; higher = larger share of this subpopulation than in DMSO controls; settings: 10 µM; 24 h; SM minimal medium; subpopulation (auxotrophy): HLU
In short: as §1

[12] = tested on: Saccharomyces cerevisiae BY4741 SeMeCo community; experiment: z-score of subpopulation abundance vs DMSO median, subpopulation auxotrophic for HLM; higher = larger share of this subpopulation than in DMSO controls; settings: 10 µM; 24 h; SM minimal medium; subpopulation (auxotrophy): HLM
In short: as §1

[13] = tested on: Saccharomyces cerevisiae BY4741 SeMeCo community; experiment: z-score of subpopulation abundance vs DMSO median, subpopulation auxotrophic for HUM; higher = larger share of this subpopulation than in DMSO controls; settings: 10 µM; 24 h; SM minimal medium; subpopulation (auxotrophy): HUM
In short: as §1

[14] = tested on: Saccharomyces cerevisiae BY4741 SeMeCo community; experiment: z-score of subpopulation abundance vs DMSO median, subpopulation auxotrophic for LUM; higher = larger share of this subpopulation than in DMSO controls; settings: 10 µM; 24 h; SM minimal medium; subpopulation (auxotrophy): LUM
In short: as §1

[15] = tested on: Saccharomyces cerevisiae BY4741 SeMeCo community; experiment: z-score of subpopulation abundance vs DMSO median, subpopulation auxotrophic for H; higher = larger share of this subpopulation than in DMSO controls; settings: 10 µM; 24 h; SM minimal medium; subpopulation (auxotrophy): H
In short: as §1

[16] = tested on: Saccharomyces cerevisiae BY4741 SeMeCo community; experiment: z-score of subpopulation abundance vs DMSO median, subpopulation auxotrophic for HLUM; higher = larger share of this subpopulation than in DMSO controls; settings: 10 µM; 24 h; SM minimal medium; subpopulation (auxotrophy): HLUM
In short: as §1

[17] = tested on: Saccharomyces cerevisiae BY4741 SeMeCo community; experiment: z-score of subpopulation abundance vs DMSO median, subpopulation auxotrophic for LM; higher = larger share of this subpopulation than in DMSO controls; settings: 10 µM; 24 h; SM minimal medium; subpopulation (auxotrophy): LM
In short: as §1

Structure (SMILES) | mean cell size [1] | z-score of prototroph abundance [2] | z-score of subpopulation abundance [3] | z-score of subpopulation abundance [4] | z-score of subpopulation abundance [5] | z-score of subpopulation abundance [6] | z-score of subpopulation abundance [7] | z-score of subpopulation abundance [8] | z-score of subpopulation abundance [9] | z-score of subpopulation abundance [10] | z-score of subpopulation abundance [11] | z-score of subpopulation abundance [12] | z-score of subpopulation abundance [13] | z-score of subpopulation abundance [14] | z-score of subpopulation abundance [15] | z-score of subpopulation abundance [16] | z-score of subpopulation abundance [17]
CCC[C@@H]1C[C@@H](C(=O)N[C@@H]([C@H]2O[C@H](SC)[C@H](O)[C@@H](O)[C@H]2O)[C@@H](C)O)N(C)C1 [Lincomycin Hydrochloride Monohydrate] | 12.3 ± 0.19 | -0.67 | 0.19 | -0.22 | 0.86 | 0.94 | -0.07 | 0.41 | 0.42 | -0.46 | 0.91 | -0.3 | -0.11 | 0.4 |  |  | 
CN(C)CCn1nnnc1SCC1=C(C(=O)O)N2C(=O)[C@@H](NC(=O)Cc3csc(N)n3)[C@H]2SC1 [Cefotiam hydrochloride] | 12.24 ± 0.031 |  | 1.1 | 1.99 | -0.08 | 1.53 | 1.4 | 0.76 | 1.04 | 1.92 | 1.21 | 0.75 | 0.5 | 1.11 | 1.72 | 0.99 | 
COc1ccc(CN2CCN(C(c3ccc(F)cc3)c3ccc(F)cc3)CC2)c(OC)c1OC [Lomerizine 2HCl] | 12.443 ± 0.0032 | -0.1 | -0.52 | 0.3 |  | -0.08 | 0.78 | 0.22 |  | 0.04 | 0.88 | 0.32 | -0.52 | -0.31 | -0.09 | -0.64 | 
O=C1CN(/N=C/c2ccc(-c3ccc([N+](=O)[O-])cc3)o2)C(=O)N1 [Dantrolene sodium hemiheptahydrate] |  | 1 | 3.93 | 1.44 | -4.45 | -1.88 | 1.38 | -2.96 | -3.9 | 1.61 | -1.02 | 2.77 | -1.65 | -1.33 | 2.07 | 0.57 | 1.95
CN(CCOc1ccc(NS(C)(=O)=O)cc1)CCc1ccc(NS(C)(=O)=O)cc1 [Dofetilide] | 12.4 ± 0.18 | 0.39 | -0.18 | -0.53 | 0.48 | 0.5 |  | 0.18 | 0.1 | -0.22 | -0.23 | -0.86 | 0.21 | -0.27 | -0.68 | -0.1 | 
CCN(CC)CC#CCOC(=O)C(O)(c1ccccc1)C1CCCCC1 (centres undefined) [Oxybutynin chloride] |  | 1.15 | -0.21 | -0.83 | -0.51 | -1.2 | 0.06 | -0.4 | -1.11 | -0.93 | -0.57 | -0.24 | -0.97 | -0.46 | -0.41 | -0.26 | -0.32
C[C@@H](c1nc(-c2ccc(C#N)cc2)cs1)[C@](O)(Cn1cncn1)c1cc(F)ccc1F [Isavuconazole] | 11.95 ± 0.079 | -10.4 | -1.83 | -0.71 | -1.5 | 0.81 | 8.09 | 8.91 |  |  | 6.83 | 15.5 | 10.4 | 7.48 | 15.6 | 13.5 | 
Cc1onc(-c2c(F)cccc2Cl)c1C(=O)N[C@@H]1C(=O)N2[C@@H]1SC(C)(C)[C@@H]2C(=O)O [Flucloxacillin sodium] | 12.55 ± 0.1 |  | 1.08 | -0.25 | 0.55 | 0.16 | 0.12 | -0.23 | 0.64 | -0.43 | -0.04 | -0.51 | 0.1 |  | -0.11 | -0.68 | 
CN(C)CC(c1ccc(O)cc1)C1(O)CCCCC1 (centres undefined) [Desvenlafaxine] | 12.4 ± 0.27 | 0.76 | -0.95 | -0.35 | 0.57 | -0.16 | -1.06 | -0.26 | -0.37 | -0.75 | -1.12 | -0.85 | -0.85 |  | -0.84 | -0.91 | 
Nc1nc(N)nc(-c2cc(Cl)ccc2Cl)n1 [Irsogladine] | 12.2 ± 0.19 |  | -0.36 | -0.15 | -1.06 | -1.09 | -0.68 | -0.69 | -1.92 | -0.18 | 0.75 | -0.41 | -1.16 | -0.45 | -0.31 | -0.22 | 
O=C1OC(CN2CCOCC2)CN1/N=C/c1ccc([N+](=O)[O-])o1 (centres undefined) [Furaltadone HCl] | 12.75 ± 0.12 | 0.34 | 0.83 | -0.94 | 0.25 | -0.14 | 0.11 | -0.63 | 0.47 |  | -0.79 | -0.4 | -0.1 | -0.33 | -0.56 | -0.39 | 
N[C@@H]1CN(c2c(F)cc3c(=O)c(C(=O)O)cn([C@@H]4C[C@@H]4F)c3c2Cl)CC12CC2 [Sitafloxacin Hydrate] |  | -1.39 | 0.3 | 0.29 | 1.07 | 0.44 | 0.61 | 1.54 | 1.53 | 0.18 | 0.03 | -0.5 | 0.81 | 0.98 | 0.2 | -0.03 | 0.69
CC(C)c1nc(N(C)S(C)(=O)=O)nc(-c2ccc(F)cc2)c1/C=C/[C@@H](O)C[C@@H](O)CC(=O)O [Rosuvastatin Calcium] | 11.6 ± 0.2 | -1.23 | -1.93 | 0.29 | 0.59 | 1.26 |  | 2.1 | 2.31 | 0.38 | 1.41 | 3.96 | 2.14 | 1.01 | 0.06 |  | 
Cc1ncc([N+](=O)[O-])n1C [Dimetridazole] |  | 0.38 | -0.26 | -1.34 | -0.07 | -0.31 | -0.42 | 0.17 | -0.37 | -0.32 | -0.59 | 0.46 | 0.28 | -1.1 | 0.05 | 0.31 | -0.99
